Source: PubChem BioAssay AID493030 (The Scripps Research Institute Molecular Screening Center, 2011)
In all, about 2,300 compounds went through this assay and about 1,500 (65%) were called active. The set was probably picked from earlier hits. These entries were drawn from the full list. Values without a mark were called inactive.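 How the source made its calls: active means mean inhibition over three repeats above a set limit taken from the earlier primary screen (cut at about 30% in these data); inactive means the rest.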

What follows are compounds tested against Platelet-activating factor acetylhydrolase 2, cytoplasmic (Homo sapiens) (UniProt Q99487) (assay: inhibition of cytoplasmic PAF acetylhydrolase 2 – biochemical, fluorescence polarization, human, confirmation (AID 493030;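 further: inhibitor blocks binding of rhodamine activity probe so polarization falls; 0% = enzyme with DMSO and 100% = wells lacking PAFAH2 protein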)). Conditions: recombinant PAFAH2, FP-rhodamine activity probe, at 3.39 µM, stronger effect = higher value.

| SMILES | inhibition |
| --- | --- |
| O=C(COC(=O)C1CC2C=CC1C2)Nc1ccccc1 (centres undefined) | 69.6% (active) |
| O=C(COC(=O)c1ccco1)Nc1ccc(Cl)cn1 | 33.1% (active) |
| COc1cccc(C(=O)n2ccc(-c3cccs3)n2)c1 | 11.4% |
| O=C(ON=C1CCN(S(=O)(=O)c2ccccc2)CC1)c1ccc(Cl)cc1 | 87.2% (active) |
| Clc1ccccc1CSc1nnc(-c2ccco2)c(-c2ccco2)n1 | 16.4% |
| O=C(COC(=O)c1ccc(F)cc1)Nc1ccc2c(c1)OCO2 | 72.8% (active) |
| Cc1ccc(/C=C/C(=O)OCC(=O)NCc2ccc(Cl)cc2)o1 | 42.2% (active) |
| CCCCN1Cc2c(nc3cc(-c4ccccc4)[nH]n3c2=O)C1=O | 5.46% |
| Cc1cc(C)cc(NC(=O)COC(=O)c2cc(C)oc2C)c1 | 61.5% (active) |
| O=C(COC(=O)c1ccccc1)Nc1cccc(S(=O)(=O)N2CCOCC2)c1 | 33.4% (active) |
| Cc1ccc2c(=O)oc(N(C)C)nc2c1 | 38.2% (active) |
| COc1ccc(/C=N/N(C)C2=NS(=O)(=O)c3ccccc32)cc1OC | 9.39% |
| O=[N+]([O-])c1ccc(C=Nc2ccc(Cl)cc2Cl)s1 | 7.11% |
| COc1ccc(/C=C/C(=O)OCC(=O)Nc2cccc(Oc3ccccc3)c2)c(OC)c1 | 34.4% (active) |
| O=C(COC(=O)c1ccccc1C(=O)c1ccccc1)c1ccco1 | 33.5% (active) |
| Cc1ccc(F)cc1S(=O)(=O)Nc1cccc(C(=O)N2CCCC(C(N)=O)C2)c1 (centres undefined) | 12.6% |
| Cc1cnc(NC(=O)CSc2c(Cl)cccc2Cl)s1 | 21.7% |
| CCC(C)C(NC(=O)C1CCC(=O)N1C(=O)OCc1ccccc1)C(=O)NC(C(=O)N1CCCC1C(N)=O)C(C)CC (centres undefined) | 40.4% (active) |
| CS(=O)(=O)c1ccc(Cl)c(NC(=O)COC(=O)c2cccc(S(=O)(=O)N3CCCC3)c2)c1 | 21.3% |
| O=c1oc(-c2ccccc2NS(=O)(=O)c2ccc(Cl)cc2)nc2ccccc12 | 76.7% (active) |
| O=C(COC(=O)c1cccnc1Cl)NC12CC3CC(CC(C3)C1)C2 | 74.8% (active) |
| O=C(OCc1cn(-c2ccc(Cl)c(Cl)c2)nn1)c1ccccc1Cl | 43.1% (active) |
| O=C(COC(=O)/C=C/c1cccs1)NC1CCCCC1 | 87.9% (active) |
| N#Cc1cccc(NC(=O)COC(=O)c2ccccc2C(=O)c2ccc(Cl)c([N+](=O)[O-])c2)c1 | 34.2% (active) |
| O=C(COC(=O)/C=C/c1cccc(Cl)c1)NCc1cccs1 | 35% (active) |
| O=C(COC(=O)c1n[nH]c2ccccc12)NCc1ccccc1 | 28.3% |
| COc1ccc(C2=NN(c3nc4ccccc4s3)C(=O)C2)cc1 | 46.9% (active) |
| COc1ccc(S(=O)(=O)N2CCOCC2)cc1NC(=O)Cc1coc2cc(C)ccc12 | 46.8% (active) |
| O=C(COC(=O)c1cccs1)NCc1cccs1 | 45.9% (active) |
